# Screening results (PubChem BioAssay)
# In the library only some 5.2% were active in any assay of this set; here they are far more common.
# ALR inh: inhibitors of human sulfhydryl oxidase ALR | P55789 | purified ALR, DTT oxidation, H2O2 HRP-luminol luminescence | inhibition, % (no concentration beside the values) | actives 3.8% (n = 290,000);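 active = mean replicate inhibition above about 79%, with every replicate also reaching it, limit read from the data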
# Target sequence (P55789 whole entry, looked up): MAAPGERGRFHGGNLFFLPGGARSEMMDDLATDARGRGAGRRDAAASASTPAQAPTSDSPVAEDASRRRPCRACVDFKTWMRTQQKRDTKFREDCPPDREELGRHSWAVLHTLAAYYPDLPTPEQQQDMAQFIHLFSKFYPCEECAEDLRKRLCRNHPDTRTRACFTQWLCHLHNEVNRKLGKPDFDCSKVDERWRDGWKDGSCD
# A3A deaminase: inhibitors of human APOBEC3A DNA deaminase; actives 0.41% (n = 330,000); inhibition, % at 20 µM; recombinant A3A, FAM/TAMRA ssDNA deamination fluorescence; AID 493011;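 active = at least 40% inhibition at 20 µM here, with at most 30% in a related deaminase screen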
# Target sequence (P31941 whole entry, looked up): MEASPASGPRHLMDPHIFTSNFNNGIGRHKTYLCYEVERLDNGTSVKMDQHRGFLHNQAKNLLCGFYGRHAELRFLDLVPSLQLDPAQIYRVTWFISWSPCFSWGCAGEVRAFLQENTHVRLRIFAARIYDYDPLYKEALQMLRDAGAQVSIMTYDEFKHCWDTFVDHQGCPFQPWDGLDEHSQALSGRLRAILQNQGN
# CendR NRP1 mod: alters CendR peptide binding to human NRP-1. actives 0.85% (n = 360,000). FAM-RPARPAR peptide binding to NRP-1, fluorescence polarization. inhibition, % at 25 µM;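 active = inhibition or corrected inhibition above about 18%, plus a signal ratio from 0.5 to 1.5, limit read from the data, passing the limit was not always enough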
# Yeast superoxide: yeast age-related superoxide inhibition as caloric restriction mimetic. actives 0.18% (n = 330,000). S. cerevisiae aged cells, superoxide DHE fluorescence; hits give low values. superoxide response (% of plate mean), % at 10 µM;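 active = superoxide response under a set limit, about three screen SD below normal, cut at about 65% in these data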;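 note: yeast aged for seven days with compound at 30 °C before DHE staining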
# A3G deaminase: blocks human APOBEC3G single-stranded DNA deamination; recombinant A3G, ssDNA deamination FAM/TAMRA fluorescence; inhibition, % at 20 µM; actives 0.28% (n = 330,000);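 active = inhibition of at least 40% at 20 µM, with no more than 30% in the related APOBEC3A deaminase screen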
# M18AAP inhibitor: PfM18AAP enzyme inhibition. inhibition, % at 7.35 µM. recombinant PfM18AAP, H-Glu-NHMec fluorogenic cleavage. AID 1822. actives 1.2% (n = 290,000);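 active = inhibition above the campaign mean inhibition over all tested compounds plus 3 SD, cut at about 28% in these data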
# Hits are given with their value; . = inactive; ? = inconclusive; / = no result shown.
SMILES,ALR inh,A3A deaminase,CendR NRP1 mod,Yeast superoxide,A3G deaminase,M18AAP inhibitor
CCCCn1c(CCC(=O)O)ccc1-c1cccs1,93.4,.,.,.,.,.
Cc1cc(C)cc(NC(=O)CCOc2ccccc2)c1,.,.,.,.,.,.
COc1cccc(-c2nc(CS(=O)CC(=O)O)c(C)o2)c1 (stereo not drawn),99,.,.,.,.,.
COc1cc(/C=C/c2[nH]c(=O)[nH]c(=O)c2[N+](=O)[O-])cc(OC)c1O,95.5,.,.,.,.,.
CCOC(=O)C1=C[C@@H](C(C)(C)C)N(S(=O)(=O)c2ccc([N+](=O)[O-])cc2)[C@H]1c1ccccc1,/,/,22.7,/,/,/
O=C1CC(=O)N(c2ccccc2)N1c1ccccc1,97,.,.,.,.,.
O=C(Nn1cnnc1)c1ccc([N+](=O)[O-])cc1Cl,.,.,.,.,.,/
Cc1ccc(Nc2nc(CSc3n[nH]c(N)n3)cs2)cc1,98,.,.,.,.,29
COc1ccc(N2CCN(C(=O)Cc3cccs3)CC2)cc1,96.8,.,.,.,.,.
Cc1c(Cl)c(-c2n[nH]c(=S)n2Cc2ccco2)nn1C,.,.,.,.,.,.
Cc1ccc(-n2c(=S)[nH]c3nc4c(cc3c2=O)COC(C)(C)C4)cc1,.,.,.,.,.,.
COc1cccc(-c2nc(CS(=O)CC(=O)NC(C)CCc3ccccc3)c(C)o2)c1 (stereo not drawn),98,.,.,.,.,.
CCCCn1c(NCCO)nc2ccccc21,97.8,.,.,.,.,.
Cc1[nH]n(C(N)=S)c(=O)c1N=Nc1cc(-c2ccc(Br)cc2)[nH]n1,98.5,.,.,.,.,.
CCN1CCCc2cc(CN(CCN3CCOCC3)C(=S)Nc3ccc(OC)c(Cl)c3)ccc21,99,.,.,.,.,.
Cn1c(C(=O)N2CCc3ccccc3C2)cc2c(=O)n3ccccc3nc21,/,.,.,.,.,.
COCCn1nnnc1C(c1cccs1)N1CCN(c2cc(C)ccc2C)CC1 (stereo not drawn),.,.,.,.,.,.
COc1ccc(CCNC(=O)CSc2nc(C)nc3c2c(=O)n(C)c(=O)n3C)cc1OC,.,.,.,.,.,/
CC(=O)c1cccc(-c2ccnc3c2CC(C(=O)NC(C)C)O3)c1 (stereo not drawn),/,/,.,/,/,/
NNc1ccc(Cl)nn1,.,.,.,.,.,29
O=C1C=C(O)c2cccc3cccc1c23,.,.,41.2,.,.,.
COc1ccccc1Nc1n[nH]c(=S)s1,/,.,.,.,57,.
CC1CCN(C(=O)C(=O)c2cn(CC(=O)N3CCCC3)c3ccccc23)CC1,.,.,.,.,.,.
Cc1nn(Cc2ccc(Cl)cc2Cl)c(C)c1NC(=O)c1nn(C)cc1Cl,.,.,.,.,.,.
Cc1ccccc1CSCC(=O)N1CCN(c2ccccc2)CC1,98.5,.,.,.,.,.
SMILES,ALR inh,A3A deaminase,CendR NRP1 mod,Yeast superoxide,A3G deaminase,M18AAP inhibitor
Cc1ccc2nc(C)cc(N/N=C/c3cccc(O)c3)c2c1,99.2,.,.,.,.,.
CCc1nnc(N/N=C/c2c(C)[nH]c3ccccc23)n1N,99,.,.,.,.,54
c1ccc(CCN2CCN=C2Nc2ccccc2)cc1,.,.,.,.,.,.
CC(C)(C)c1ccc(/C=N/Nc2cccc(C(=O)O)c2)cc1,.,.,.,.,.,30.5
O=C(/C=C/Nc1ccc([N+](=O)[O-])cc1)c1ccc(Br)cc1,.,.,.,.,.,.
NC(CSS(=O)(=O)O)=NCCC12CC3CC(CC(O)(C3)C1)C2,85,.,.,.,.,.
O=C(N/N=C/c1cccnc1)NC12CC3CC(CC(C3)C1)C2,.,.,.,.,.,.
Clc1ccc(-c2nc3ccncc3[nH]2)cc1,99,.,.,.,.,29
Clc1nnc(N/N=C/c2ccccc2)c2ccccc12,.,.,.,.,.,.
CSc1ccc(C(=O)C2CCCN(S(=O)(=O)N(C)C)C2)cc1 (stereo not drawn),.,.,.,.,.,.
COc1ccc2c(Cl)c(C(=O)OCC(=O)c3ccc4c(c3)NC(=O)CO4)sc2c1Cl,/,/,.,/,/,.
Cc1ccc(-c2cccc(C3CC=CC4C3C(=O)N(Cc3ccccc3)C4c3cc(C)ccc3F)c2)cc1 (stereo not drawn),.,.,30.0,.,.,/
N#Cc1ccccc1NC(=O)COC(=O)c1cccs1,/,.,.,.,.,/
O=C(CSc1ccc(Cl)cc1)Nc1ccc(N2CCN(C(=O)c3ccco3)CC2)cc1,.,.,.,.,.,.
Cc1ccc(-c2nnc(-c3cc(C)on3)o2)cc1,/,.,.,.,.,.
CC(O)C(NC=C1C(=O)OC(C)(C)OC1=O)C(=O)O (stereo not drawn),.,.,29,.,.,.
O=S(=O)(Nc1ccccn1)c1cc(Cl)ccc1Cl,.,.,.,.,.,.
O=[N+]([O-])c1ccc(N2CCN(Cc3ccccc3)CC2)c(S(=O)(=O)N2CCOCC2)c1,.,.,30,.,.,.
CC(=O)NC1=NN(C(C)=O)C2(S1)C(=O)N(C(C)=O)c1ccc(C)cc12 (stereo not drawn),/,.,.,.,.,.
Cc1[nH]c(=O)[nH]c(=O)c1S(=O)(=O)Nc1ccc(S(N)(=O)=O)cc1,.,.,.,.,.,.
COCCn1c(SCC(=O)N2CCCC2)nnc1-c1ccco1,.,.,.,.,.,.
COc1cc(C=C(C#N)C(=O)c2ccccc2)cc(OC)c1OC,/,/,.,/,/,/
COc1ccc(OC)c(CCNC(=O)C(=O)Nc2ccc3nc4n(c(=O)c3c2)CCCCC4)c1,.,.,.,.,.,.
C=CCOC(=O)C1=C(C)NC(SCC(=O)Nc2ccc(C)c(Cl)c2)=C(C#N)C1c1ccco1 (stereo not drawn),98.3,.,.,.,.,.
O=c1c2ccccc2nc(/C=C/c2ccccc2)n1CCc1ccccc1,.,.,.,.,.,.
SMILES,ALR inh,A3A deaminase,CendR NRP1 mod,Yeast superoxide,A3G deaminase,M18AAP inhibitor
O=C1CCC(=O)N1c1ccc(CSc2nc3ccccc3[nH]2)cc1,98.8,.,.,.,.,.
CSc1cccc(NS(=O)(=O)c2ccc(F)cc2)c1,/,.,.,.,.,.
CCN(CCO)c1nc(SC)nc2c1sc1nc(-c3ccco3)c3c(c12)CCC3,97.0,.,.,.,.,.
COc1ccccc1NC(=S)NNC(=O)c1cc(C)nn1C,?,.,.,.,.,.
CCOC(=O)CSCC(=O)Nc1cc(C)ccc1C,98.1,.,.,.,.,.
Cc1no[n+]([O-])c1COc1cccc(/C=N/Nc2nncn2N)c1,.,.,.,.,.,28
